In PubChem BioAssay AID504467 (National Center for Advancing Translational Sciences (NCATS), 2011):
The campaign covered roughly 330,000 compounds. About 7,700 (2.3%) were called active. Not shown: some 26% with an inconclusive outcome. Many of the other results were omitted from the sample, so actives are more common in it than they were. Values without a mark were called inactive. Calls come from the whole dose curve; as a rule, active = well fitted inhibition curve with a large enough effect; inconclusive = small, poorly fitted or top-dose-only effect, or effect the other way; inactive = flat fitted curve, though single readings scatter.

Experiment: qHTS screen for small molecules that inhibit ELG1-dependent DNA repair in human embryonic kidney (HEK293T) cells expressing luciferase-tagged ELG1; note: nearly all actives have a fitted effect of over 55% in size
Conditions: HEK293T ELG1-luciferase reporter, luminescence, 16 h, DNA damage induced by 5-fluorouridine; series mostly up to 46.1 µM; activity change, negative = inhibition: at the top concentration
In short: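 Quantitative HTS, concentration-response format. 2,000 cells/well co-treated with 5-fluorouridine and compound, 16 hr in 5% CO2 at 37 °C; ONE-Glo luminescence read after 30 min.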
% is set by controls: 0 for no effect and ±100 for the full control effect; potency is the fitted concentration of half-maximal effect.

| Compound | activity change, negative = inhibition [%] | Potency |
| --- | --- | --- |
| CC(C(=O)N1CCc2ccccc21)N(C)CC(=O)Nc1ccc(F)cc1 (centres undefined) | -4.18 |  |
| CN(c1ccccc1)S(=O)(=O)c1ccc(Cl)c(C(=O)NCCc2c[nH]c3ccccc23)c1 |  | 18.4 µM (active) |
| Cc1ccc(CNC(=O)Cn2cnc3c(NCc4ccccc4)ncnc32)o1 | -20.6 |  |
| O=C(NCCc1ccccn1)c1cc(-c2ccc(Cl)cc2)nc2ccccc12 |  | 23.1 µM (active) |
| CN(CC(=O)NCC(c1ccccc1)N1CCCC1)S(=O)(=O)c1ccc(Cl)cc1 (centres undefined) | 8.82 |  |
| CS(=O)(=O)c1ccc2nc(NC(=O)c3ccc(N4CCCC4=O)cc3)sc2c1 | -12.2 |  |
| CN(C(=O)CSc1nnc(-c2ccc3c(c2)OCO3)o1)C1CCS(=O)(=O)C1 (centres undefined) | 5.71 |  |
| Cc1cc(C(=O)OCC(=O)N2c3ccccc3NC(=O)C2(C)C)c(C)n1-c1ccccc1 |  | 29.1 µM (active) |
| CC(C)c1nc(N2CCOCC2)c(C#N)c2c1COC(C)(C)C2 | -8.03 |  |
| COc1ccc(S(=O)(=O)Nc2cccc3c2O[C@H](CN(C)S(=O)(=O)c2ccc(OC)cc2)[C@@H](C)CN([C@H](C)CO)C3=O)cc1 | -17.5 |  |
| O=C(c1ccc(S(=O)(=O)N2CCCC2)cc1)N1CCN(c2ccccc2F)CC1 | 13.3 |  |
| Cc1ccc(NC(=O)C(C)OC(=O)Cc2c[nH]c3ccccc23)cc1S(=O)(=O)N1CCOCC1 (centres undefined) |  | 18.3 µM (active) |
| O=C1COc2ccc(C(=O)CSc3ccc(Br)cc3)cc2N1 | -17 |  |
| Cn1c(Cc2cccc3ccccc23)nnc1SCC(=O)N1CCN(c2cccc(Cl)c2)CC1 |  | 18.4 µM (active) |
| O=C(OCC(=O)N1CCN(c2ccccc2)CC1)c1ccc([N+](=O)[O-])s1 | 2.44 |  |
| CCCC(=O)Nc1nnc(-c2ccccc2)o1 | 16.7 |  |
| Cc1cc(C)n2nc(C(=O)Nc3cccc(S(=O)(=O)N4CCOCC4)c3)nc2n1 | 14.6 |  |
| O=C(NCc1ccccc1CN1CCCC1)c1cccc(S(=O)(=O)Nc2ccc(F)cc2)c1 | 2.84 |  |
| O=C(N[C@H]1C/C=C\C(c2ccc(F)cc2)N(Cc2ccccc2)C(=O)C1)OCC1c2ccccc2-c2ccccc21 (some centres undefined) | -10.5 |  |
| Cn1c(SCC(=O)Nc2nccs2)nnc1-c1cccnc1 | 0.876 |  |
| COc1ccc(CSc2nc(N3CCOCC3)c3c(c2C#N)CC(C)(C)OC3)cc1 |  | 0.92 µM (active) |
| CC(NC(=O)COC(=O)c1ccc2ccccc2n1)c1ccccc1 (centres undefined) | 17.5 |  |
| Cc1cccc(OCCCC(=O)Nc2ccc(S(=O)(=O)N3CCCC3)cc2)c1 |  | 18.4 µM (active) |
| O=C(COC(=O)c1ccc(O)cc1O)c1ccc2c(c1)OCCO2 | 0 |  |
| O=C(O)c1ccccc1-c1ccccc1C(=O)Nc1cccc2ccccc12 | -3.68 |  |

| Compound | activity change, negative = inhibition [%] | Potency |
| --- | --- | --- |
| CN1CCN(S(=O)(=O)c2ccc(Nc3ccc(F)cc3)nc2)CC1 | 0.234 |  |
| CN(C)C(CNC(=O)c1cccc(S(=O)(=O)Nc2ccc(Br)cc2)c1)c1ccco1 (centres undefined) | -0.472 |  |
| CCC(C)[C@H](NC(=O)N1CCn2c1nc1ccccc12)C(=O)NCc1ccc(OC)cc1 (some centres undefined) | 7.99 |  |
| COc1ccccc1Oc1ccc(S(=O)(=O)Nc2cccnc2)cc1 | -14.3 |  |
| CCC(=O)Nc1ccc(S(=O)(=O)Nc2c(NC)c3ccccc3oc2=O)cc1 | -11.8 |  |
| COc1cccc(N(CC(=O)NC2CCCCCC2)S(=O)(=O)c2ccccc2)c1 | 8.34 |  |
| Cc1ccc(C2C3=C(Nc4[nH]n(-c5ccccc5)c(=O)c42)c2ccccc2C3=O)cc1 (centres undefined) | -3.68 |  |
| CCOc1ccc(C(=O)Nc2ccc(S(=O)(=O)Nc3cc(C)on3)cc2)cc1 | 8.23 |  |
| Cc1cc(=O)oc2c3c(cc(OCC(=O)N[C@H](C(=O)O)c4ccccc4)c12)OC(C)(C)CC3 | -12.2 |  |
| Cc1nnc(N/N=C/c2ccccn2)[nH]c1=O |  | 0.92 µM (active) |
| O=c1oc(-c2ccccc2NS(=O)(=O)c2ccc(Cl)cc2)nc2ccccc12 |  | 14.6 µM (active) |
| CCC(C)(C)n1nnnc1C(c1cccs1)N1CCN(Cc2ccccc2)CC1 (centres undefined) | -3.91 |  |
| COc1cc(C(=O)NCc2nnc(SCC(=O)c3ccc(Cl)cc3)o2)cc(OC)c1OC | 7.16 |  |
| CCOc1ccc(NC(=O)CN(C)C(=O)c2cccc(S(=O)(=O)N3CCCC3)c2)cc1OCC | 4.54 |  |
| COc1ccc(NC(=O)C2CCC(CNc3c(N4CCCCC4)c(=O)c3=O)CC2)c(OC)c1 (centres undefined) |  | 7.3 µM (active) |
| CC(C)CC1NC(=O)c2cc(Cl)ccc2-n2c1nc1ccccc1c2=O (centres undefined) | 8.05 |  |
| O=C(Cn1cnc2ccccc2c1=O)NCC1COc2ccccc2O1 (centres undefined) | -0.196 |  |
| O=C(c1cc(-c2ccc(Cl)s2)nc2ccccc12)N1CCOCC1 | -3.24 |  |
| COc1ccccc1C(=O)NCC(=O)NCCSc1ccc(Br)cc1 | 0.299 |  |
| COc1ccc(C)cc1S(=O)(=O)N1CCN(S(=O)(=O)c2cc(C(=O)O)ccc2C)CC1 | 10 |  |
| O=C(CCc1nc2sc3c(c2c(=O)[nH]1)CCCC3)NCC(=O)Nc1ccccc1Br | 0.543 |  |
| c1ccc2c(c1)OCC(CNc1ncnc3nc[nH]c13)O2 (centres undefined) | -16.6 |  |
| O=C(Nc1nnc(-c2ccco2)o1)c1ccc(S(=O)(=O)N2CCOCC2)cc1 | -19.6 |  |
| CCC(CO)Oc1cc(NC(=O)c2ccc(Cl)cc2)c2ncn(C(C)C)c2c1 (centres undefined) | 0 |  |
